In all, about 69,000 compounds went through this assay and about 8,600 (12%) showed an effect of 50% or more. This is one part of a sample in which strong results are shown more often than they occur.

The assay deals with Plasmodium berghei. Nature of the assay: Screen against P. berghei liver stage (PbLuc), transformed with Luciferase, at 10uM. Type of assay: functional, HepG2. To be noted: tested at 10 uM.
Take `Cc1oc(C(C)C)cc1C(=O)N1C[C@@H]2CC[C@H]1CN(S(=O)(=O)N(C)C)C2`: the INHIBITION is given as -19.5%.

For the molecule `Cc1nc(-c2noc3ccc(C(=O)NCCN4CCOCC4)cc23)co1`, the INHIBITION is on record as 63%.

On to `CN1CC(=O)N(C2CCNCC2)Cc2c(NCC(C)(C)C)ncnc21`, for which the INHIBITION was found to be 47.4%.

`COCc1noc(Cc2cc(Cl)c3c(c2)OCCCO3)n1`: the INHIBITION was determined as -69.2%.

With `CC(C)c1noc(CCCC(=O)N2CCN(Cc3cccnc3)CC2)n1`, the INHIBITION is reported as -40.2%.

Regarding `COc1ccccc1CN1CCC(c2nn(CCN)c3nccnc23)C1` (stereo unspecified), the INHIBITION is recorded as 52%.

For `NC(=O)C1CCN(Cc2csc(-c3ncccn3)n2)CC1`, the INHIBITION came to 55.05%.

As for `O=C(CCOc1ccc(Cl)cc1)N1CCN(c2cnccn2)CC1`, the INHIBITION is 3.19%.

Take `Cc1nc(CN2CCCC2Cn2cncn2)nc2ccccc12` (stereo unspecified): the INHIBITION amounted to 5.7%.

Regarding `COc1c(C(=O)N2CCOCC2)cnc2c1c(C)nn2C`, the INHIBITION is 2.59%.

`CC(C)=CCN1CCN(C(=O)C2CCS(=O)(=O)C2)CC1` (stereo unspecified): the INHIBITION is given as 8.4%.

As for `CCc1c(C(=O)O)nnn1-c1ccc(C)cc1C`, the INHIBITION was determined as 39.2%.

Turning to `COCC(=O)N1CCCCC1c1ccnc(Nc2ncc(C)s2)n1` (stereo unspecified), the INHIBITION is 48.4%.

Regarding `CN(C)c1cc(CNCc2cccc3c2OCCO3)ccn1`, the INHIBITION is given as 52.1%.

As to `Cc1ccc(CN2CC[C@@H]3[C@@H](CO[C@H]3CN3CCN(C)CC3)C2)s1`, the INHIBITION came to -35.9%.

On to `CN1CCOC(CNCc2ccc(OCc3ccccn3)cc2)C1` (stereo unspecified), for which the INHIBITION is on record as -38.7%.

Take `NCCCC(=O)N1CCC2(CC1)CN(C(=O)c1ccc(Cl)cc1)CCO2`: the INHIBITION came to 4.35%.

In the case of `CN1CCO[C@@H]2CN(C(=O)Cc3cccs3)CC[C@@H]2C1`, the INHIBITION was 26.7%.

In the case of `COc1ccc2c(c1)CCN2Cc1nc2c(cnn2C)c(=O)[nH]1`, the INHIBITION came out at 33.8%.

Take `COc1ccc(-n2nnc(C(N)=O)n2)cc1`: the INHIBITION is -8.07%.

Turning to `O=C(NCc1ccccn1)[C@@]12CCO[C@@H]1CCN(c1ncccn1)C2`, the INHIBITION amounted to 41.2%.

In the case of `Cc1nnc(NCc2cccc(OCc3ccccn3)c2)c(C#N)c1C`, the INHIBITION is 40.1%.

With `CN(C(=O)c1ccccc1NCC(=O)O)C(C1CC1)C1CC1`, the INHIBITION was 25.8%.

Regarding `CC(C)N1[C@H](Cn2cccn2)C[C@@H]2CN(C3CCOCC3)CC[C@@H]21`, the INHIBITION amounted to 33%.

For the molecule `CN(C)C(=O)c1cc(S(=O)(=O)N2CCCC2Cn2ccnc2)cn1C` (stereo unspecified), the INHIBITION came to 61.5%.

With `COc1cc2cc(C(=O)NCC(=O)O)n(C)c2c(OC)c1OC`, the INHIBITION came to 57.3%.

On to `CCc1cn[nH]c1C1CCN(c2cc(C)c3cc(OC)ccc3n2)CC1`, for which the INHIBITION is reported as 26.6%.

`Cc1ccc(C(=O)NC2CCN(C(C)C)C2)c(=O)[nH]1` (stereo unspecified): the INHIBITION is 20.8%.

In the case of `CCC(NC(=O)C1CCN(C(=O)C2CC2)CC1)c1cn2cccnc2n1` (stereo unspecified), the INHIBITION came to 22.9%.

Take `Cc1n[nH]c(C)c1CCCNCc1cn(CCC(N)=O)c2ccccc12`: the INHIBITION is reported as 66.7%.

For `COc1ccccc1OC1CN(C(=O)Cc2c(C)nc(N)nc2C)C1`, the INHIBITION is listed as 1.71%.

For `O=C(NCc1ccco1)[C@@H]1CC[C@@H]2[C@@H](CCN2CC2CC2)O1`, the INHIBITION turned out to be 12.3%.

For the molecule `O=C(C[S+]([O-])Cc1c(F)cccc1Cl)N1CCc2sccc2C1` (stereo unspecified), the INHIBITION came out at -10.9%.

As for `O=C(CCn1c(C(F)F)cc2cccnc21)NC1CCCCC1`, the INHIBITION stood at 14.7%.

Turning to `COc1cccc(CN(C)C(=O)c2csc(-c3nnc[nH]3)n2)c1`, the INHIBITION is given as 40.9%.

In the case of `Cc1n[nH]c2c1C(c1ccc(Cl)cc1)SCC(=O)N2` (stereo unspecified), the INHIBITION came out at 46.7%.

Regarding `CN(C)CCOCC1CN(Cc2cccs2)Cc2ccnn2C1` (stereo unspecified), the INHIBITION was determined as 33.4%.

On to `Cc1noc(C)c1C(=O)N1C[C@@H]2COC[C@]2(COc2ccccn2)C1`, for which the INHIBITION was 18.5%.

`CSCc1cccc(S(=O)(=O)N2CCCCCC2)c1`: the INHIBITION is on record as 2.69%.

`COCCN(Cc1cnn(C)c1)c1nc2c(s1)c(C)nn2C`: the INHIBITION was 45.2%.

Take `CCC(=O)N1CCC2(CC1)CC(CC(=O)N(C)C)c1ccc(F)cc12` (stereo unspecified): the INHIBITION is reported as 51.2%.

As for `O=C(CCn1ccnc1)N1CC[C@H](Oc2cccc(F)c2)[C@@H](O)CC1`, the INHIBITION was 7.3%.

Consider `Cc1ccc(-c2nnc([C@H]3CCN(C4CCC4)C3)o2)cc1`, for which the INHIBITION was determined as 4.07%.

For `COCCN(C)C1COC2(CCN(Cc3ccccn3)CC2)C1` (stereo unspecified), the INHIBITION is reported as 25.2%.

Consider `Cc1ccc(CN2CCc3ncc(CNS(C)(=O)=O)n3CC2)o1`, for which the INHIBITION amounted to 35.1%.

Regarding `CCN1CCN(c2ncc(-c3cc(C)no3)c(-c3ccco3)n2)CC1`, the INHIBITION was 11.5%.

With `Cc1noc(C)c1C(=O)NCCSCc1cccs1`, the INHIBITION was 29.5%.

Turning to `CCN(C(=O)C1CCC1)C(c1cccnc1)c1ccc2c(c1)CCO2` (stereo unspecified), the INHIBITION is recorded as 66.2%.

On to `CN1CCC(c2nnc3ccc(C(=O)N4CCCCC4)cn23)C1` (stereo unspecified), for which the INHIBITION worked out at 82.8%.

`O=C(OCc1ccccc1)N1CC[C@H]2CC(CO)O[C@@H]2C1` (stereo partly specified): the INHIBITION amounted to 78.3%.

For the molecule `CCc1nc2n(n1)CC(NCc1cnc(N(CC)CC)s1)CC2` (stereo unspecified), the INHIBITION was determined as 30.5%.

Consider `CC(C)NC(=O)C(c1ccccc1)N1CCn2c(nnc2C2CC2)C1` (stereo unspecified), for which the INHIBITION is recorded as 50.4%.

With `COCCN1C[C@H]2CN(Cc3cccc(OC)c3)CCN2C1=O`, the INHIBITION is recorded as 24.8%.

`CNS(=O)(=O)c1ccc(CCC(=O)NCc2cccc(OC)c2)cc1`: the INHIBITION is on record as -74.6%.

For the molecule `CC(C)(O)CN1CCN(C(=O)c2cccn2Cc2cccnc2)CC1`, the INHIBITION is listed as 34.6%.

As to `Cc1oc(-c2cccs2)nc1C(=O)N1CCCC1Cn1cccn1` (stereo unspecified), the INHIBITION was determined as 36.1%.

Take `CN(C)CCN1CCN(Cc2cccc(C#N)c2)Cc2cccnc21`: the INHIBITION was -4.32%.

On to `Cc1ccc(S(=O)(=O)NC[C@H]2OC[C@@H](NCc3cccnc3)[C@@H]2O)cc1`, for which the INHIBITION is reported as 57%.

For the molecule `c1ccc(CNc2ncc(CN3CC[C@@H]4CC[C@H](C3)N4)cn2)cc1`, the INHIBITION worked out at 30.3%.

Consider `Cc1ccc2c(c1)OC(C)CN2C(=O)c1c[nH]c(C)cc1=O` (stereo unspecified), for which the INHIBITION came to 26.9%.

For `CC(C)(C)C(=O)N1CCC(c2cnc(-c3cn[nH]c3)cn2)CC1`, the INHIBITION is 3.62%.

Regarding `O=C(O)CCN(Cc1ccc(F)c(F)c1)C(=O)C1CC1`, the INHIBITION is recorded as 40.1%.

As for `Cc1nc(Cn2c3c(ccc2=O)CCN(CC2CC2)CC3)cs1`, the INHIBITION is given as -8.85%.

In the case of `CC(C)c1cc(C(=O)NCCc2nc(-c3ccncc3)n[nH]2)[nH]n1`, the INHIBITION turned out to be 5.7%.

In the case of `COc1cc(N2C[C@H](OCc3cccnc3)[C@H]3OCCC[C@H]32)ncn1`, the INHIBITION is on record as 10.6%.

Take `CNC(=O)Nc1cc(-c2ccc(Br)cc2)nn1CCO`: the INHIBITION turned out to be -4.74%.

In the case of `O=C(NCc1sc2ccccc2c1Cl)c1cc2n(n1)CCNC2`, the INHIBITION was 25.1%.

On to `O=C(c1cc(F)cc2[nH]cnc12)N1CCCC1Cn1cccn1` (stereo unspecified), for which the INHIBITION is recorded as 39.7%.

As for `Cc1nc(-c2cccs2)ccc1C(=O)N1CCN(CC(C)O)CC1` (stereo unspecified), the INHIBITION is 55.4%.

`O[C@H]1[C@H](NCCc2cnccn2)c2ccccc2C12CCNCC2`: the INHIBITION is 57.8%.

Regarding `COCCCC1(CO)CCCN(C(=O)c2cnc3c(c2)CCCC3)C1` (stereo unspecified), the INHIBITION is reported as 35.9%.

The values are drawn from ChEMBL document CHEMBL4513216, “Probing the Open Global Health Chemical Diversity Library for Multistage-Active Starting Points for Next-Generation Antimalarials” (ACS Infect Dis, 2020).
